High-throughput results deposited in PubChem by Pan Lab, Icahn School of Medicine at Mount Sinai.
ROC1-CUL1 inh: inhibitors of human ROC1-CUL1 ubiquitin ligase activity | P62877+Q13616 | in vitro K48 di-Ub FRET, acceptor:donor ratio, 45 min | AID 1347404 | 140,000 compounds, 0.6% hits | inhibition, % at 10 µM; in the data active = inhibition above about 25%
Of the large screens only hits and unclear results are named; the others gave an inactive call. Only a selection was taken, and hits are over-represented in it overall.

COCC(O)CNC(=O)c1ccc(OC2CCN(C3CCCC3)CC2)c(OC)c1 (stereo not drawn)	none
CC(C)c1ccc(N2C(=O)/C(=C/c3ccc(O)cc3)C(=O)NC2=S)cc1	none
CN1C(=O)C(=Cc2cc(Br)c(N(C)C)o2)C(=O)N(C)C1=O	none
CCOc1ccc(NC(=O)CN2CCN(C3CCCCC3)C(=O)C2=O)cc1	ROC1-CUL1 inh 58
O=C(/C=C/C(=O)c1ccccc1)c1ccccc1	ROC1-CUL1 inh 27
Cc1ccc(N=Cc2cc3c(cc2O)OC(=N)C(C#N)C3c2cccc(F)c2)c(C)c1 (stereo not drawn)	none
N#Cc1c(SCC(=O)c2ccc(F)cc2)nc2c(c1-c1cccnc1)CCC2	none
Cc1c(Cl)cccc1N1C(=O)/C(=C/c2cc(C)n(-c3ccc(C#N)cc3)c2C)C(=O)NC1=S	none
Cc1ccc(Cl)cc1N1CCN(C(=O)CN(c2ccc(Cl)cc2)S(=O)(=O)c2ccccc2)CC1	none
O=C1NN(c2ccc(I)cc2)C(=O)/C1=C\c1ccccc1O	none
COC1(c2ccccc2)c2ccccc2CSc2ccccc21 (stereo not drawn)	none
CCOc1cc(/C=C2/SC(=O)N(C(C)C)C2=O)c(Br)cc1OCC(=O)Nc1ccccc1	none
CCOc1ccc(/C(C)=N/N=C2/NC(=O)C(CC(=O)O)S2)cc1 (stereo not drawn)	none
COc1ccccc1N=CC1Sc2ccccc2C1=S (stereo not drawn)	none
CCOc1ccc(N2C(=O)/C(=C/c3cccn3C)C(=O)NC2=S)cc1	none
Cc1ccc2c(c1)C(=O)C(C(c1ccc(N(C)C)cc1)C1C(=O)Oc3ccc(C)cc3C1=O)C(=O)O2 (stereo not drawn)	none
Nc1nc(-c2ccccc2)c(Cl)nc1-c1ccccc1	none
CCOc1ccccc1CNc1ccc(O)cc1	ROC1-CUL1 inh 46
Cc1ccccc1/C=C1/SC(=Nc2ccccc2)NC1=O	none
CCC1CCc2c(sc(NC(=O)c3c(C)noc3C)c2C(N)=O)C1 (stereo not drawn)	ROC1-CUL1 inh 74
O=C(Nc1ccc(Oc2ccccc2)cc1)c1ccncc1	none
CCc1ccc(NC(=O)CN2CCN(C3CCCCC3)C(=O)C2=O)cc1	none
CN(C)c1ccc(/C=C2\N=C(c3ccccc3)N(NC(=O)c3ccccc3Br)C2=O)cc1	ROC1-CUL1 inh 40
CN(C)c1ccccc1/C=C1\Oc2ccccc2C1=O	ROC1-CUL1 inh 27
CCOC(=O)c1cccc(NC(=O)Cc2cccs2)c1	none
O=C(Nc1ccc(-c2cccc(F)c2)cc1)C1CCCN(CC2CC2)C1 (stereo not drawn)	none
COc1cccc(/C=C2\C(=O)NC(=S)N(c3ccccc3C)C2=O)c1OC(C)C	ROC1-CUL1 inh 31
Cc1c(C(=O)O)cccc1-c1ccc(CC2=NC(=O)N(c3cccc(Cl)c3)C2=O)o1	none
COc1ccc(C(=O)CSc2nsc(SCC(=O)c3ccc(OC)cc3)c2C#N)cc1	none
O=C(O)/C=C/c1cc(Br)ccc1OCc1ccc(F)cc1	none
C=CCN=C(N)SCc1nc2ccccc2c(=O)[nH]1	ROC1-CUL1 inh 36
Oc1ccc(NCc2ccccc2OCc2ccccc2Cl)cc1	none
COCc1ccc(C(=O)Nc2ccc(-c3nc(CNC(=O)c4csc(C)n4)c(C)o3)cc2)o1	none
COc1ccccc1/C=C1/SC(=Nc2ccccc2C)NC1=O	none
Cc1nc2sccn2c1CN1CCC2(CC1)CC2C(=O)NCc1ccco1 (stereo not drawn)	none
CC(=O)N=C1C(=O)c2ccccc2C(=O)C1N1CCN(c2ccc(F)cc2)CC1 (stereo not drawn)	none
COC(=O)CN1C(=O)S/C(=C/c2c(OCc3ccccc3C#N)ccc3ccccc23)C1=O	none
S=c1[nH]nc(-c2ccco2)n1-c1ccccc1	none
Cc1cnccc1NCCNc1nccc(-c2ncnn2C)n1	none
CCOc1ccc(OCC)c(N2C(=O)NC(=O)/C(=C\c3ccc(Br)o3)C2=O)c1	ROC1-CUL1 inh 76
O=C(Nc1ccc(S(=O)(=O)Nc2ccc(Cl)nn2)cc1)c1ccc(COc2cccc(Cl)c2)o1	none
CN(C)c1cc(N/N=C/c2ccc(OCc3ccc(F)cc3)cc2)nc(N(C)C)n1	none
O=C(Nc1nc2ccccc2s1)C(C(F)(F)F)C(F)(F)F	ROC1-CUL1 inh 74.2
COc1cc(C2C3=C(CC(C)(C)CC3=O)OC(=N)C2C#N)ccc1OCc1ccccc1 (stereo not drawn)	none
COc1cc(CNc2ccc(O)cc2)cc(Cl)c1OCc1ccc(Cl)cc1	none
O=C1NN(c2ccc(Cl)cc2)C(=O)/C1=C/c1ccc(O)cc1O	none
O=C(Nc1ccccc1F)OCc1ccccn1	none
Cc1cc(/C=C2\C(=O)NC(=S)N(c3ccc(Cl)cc3)C2=O)c(C)n1-c1ccc(Cl)c(Cl)c1	none
O=[N+]([O-])c1ccc(C2C3CC=CC3c3c4c(cc5ccccc35)C3C=CCC3CN42)cc1 (stereo not drawn)	none
O=S(=O)(O)c1cccc2cc(O)ccc12	none
O=C(O)CN1C(=O)/C(=C/c2ccc(F)c(Br)c2)SC1=S	none
O=C1C=C(c2ccccc2)OC(=O)C1	none
O=C(O)CCNc1cccc2ncccc12	ROC1-CUL1 inh 80.8
CCC(=O)Nc1ccc(N2CCN(C(=O)c3cc(Cl)ccc3OC)CC2)cc1	none
Cc1ccc(C(=O)Cn2c(-c3ccccc3)nnc2-c2ccccc2)cc1C	none
Cc1ccc(C)c(S(=O)(=O)N2CCC(C(=O)NC3CCCCC3)CC2)c1	none
COCc1ccc(C(=O)Nc2ccc(-c3nc(CNC(=O)c4ccc5ccccc5c4)c(C)o3)cc2)o1	none
CC1=NN(c2ccc(C)cc2)C(O)C1 (stereo not drawn)	ROC1-CUL1 inh 75
Cc1cc(/C=C2\SC(=Nc3ccc(F)cc3)NC2=O)c(C)n1-c1ccc(S(N)(=O)=O)cc1	none
CC(C)(C)C1(C)OC(=O)C(=Cc2ccc3c(c2)OCO3)C(=O)O1 (stereo not drawn)	none
O=S(=O)(Cc1ccc(Br)cc1)N1CCCCCC1	none
CC(C)CCN(C)c1ccc(/C=C2/C(=O)NN(c3ccc(Br)cc3)C2=O)cc1	none
CCOC(=O)c1c(C)sc(-c2c(-c3cc(C)ccc3C)[nH]c3c2c(=O)n(C)c(=O)n3C)c1O	none
O=C1[C@@H]2CSC(c3ccc(Br)cc3)N2C(=S)N1c1ccc(Cl)cc1 (stereo partly drawn)	none
O=C1NN(c2ccc(Cl)cc2)C(=O)/C1=C/c1ccc(Br)cc1	ROC1-CUL1 inh 53.4
Clc1ccc(CNc2ncn[nH]2)cc1Cl	none
CC1(C)Cc2snc(N)c(=O)c2C1	none
Cc1ccc(N=C2S/C(=C/c3ccccc3OCC(=O)N3CCOCC3)C(=O)N2Cc2ccccc2)cc1	none
COc1cc(/C=C2\C(=O)NN(c3ccccc3)C2=O)cc(Br)c1OCCCOc1ccccc1	none
Cc1ccc(C(=O)C(OC(=O)c2ccco2)c2ccccc2)cc1 (stereo not drawn)	none
Cc1ccc(CNC(=O)c2cccc(Cl)c2)cc1	none
COc1ccc(NNC(=NNc2ccccc2)C(C)=O)cc1	none
COc1cc(/C=C2\SC(=Nc3cc(C)cc(C)c3)NC2=O)cc(Br)c1O	none
Cc1cc(C)nc(NS(=O)(=O)c2ccc(NC(=O)Nc3ccc(Cl)cc3)cc2)n1	ROC1-CUL1 inh 25
COC12C=CC(CC1)C1C(=O)c3c(OC(=O)OCc4ccccc4)ccc(O)c3C(=O)C12 (stereo not drawn)	ROC1-CUL1 inh 27
O=C1C(=Cc2ccc(-c3cc(Cl)ccc3Cl)o2)C(=O)N(c2ccccc2)C(=S)N1c1ccccc1	none
